# Experimental data published in PubChem BioAssay.
# The source made the active and inactive calls.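 How the source made its calls, unless noted: active means visual image review flags a hit and inhibition of aggregation exceeds 20%; inconclusive means visual hit but inhibition at or below 20%; inactive means no hit on visual image review.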
# Assay: inhibitors of TNFa-induced NFkB p65 translocation, primary screen, imaging, HUVEC, MLSMR starter and 10KST1 sets (AID 438;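 active means inhibition above 20% together with a positive visual image hit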;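 further: compound added about 3h40 before a 20 min TNFalpha stimulation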;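 on inhibition: signal is the nuclear over cytoplasmic p65 intensity ratio per well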)
# Conditions: HUVEC TNFa-induced p65 nuclear translocation; cell count: measured here: nuclei count (cytotoxicity indicator), at 2.08 µM; inhibition: at 2 µM, stronger effect = higher value, 0% TNFa-plus-vehicle, 100% no-TNFa wells
SMILES,inhibition,cell count
COc1cc(-c2c(C#N)c(N)nc3c2CCCC3)cc(OC)c1OC,-8.6% (inactive),620
O=C(OCc1cccs1)c1ccccc1NS(=O)(=O)c1ccc2c(c1)OCCO2,-6.7% (inactive),709
O=C1NCCCc2c1no[n+]2[O-],5.3% (inactive),381
CCOC(=O)c1cc2oc(C)cc2n1CC(=O)OC1CCCCC1,5.3% (inactive),353
Cc1cccc(-n2ncc(C#N)c2N)c1,-3% (inactive),644
CC(=O)c1cc(-c2ccccc2)n(CC(=O)N2CCC(N3CCCCC3)CC2)c1C,7.9% (inactive),263
CN(C)S(=O)(=O)c1ccc(S(=O)(=O)Nc2ccc3c(c2)oc2ccccc23)cc1,-7.9% (inactive),414
CCCCOC(=O)CSc1nc2c(cc1C#N)C(=O)CC(C)(C)C2,6.7% (inactive),531
Cc1ccc(S(=O)(=O)Cc2ccc(C(=O)NCCCN3CCN(C)CC3)o2)cc1,2.3% (inactive),597
Cc1onc(-c2c(Cl)cccc2Cl)c1C(=O)NCCCN1CCOCC1,3.6% (inactive),618
O=C(O)C1C2C=CC(O2)C1C(=O)NCc1ccc(Cl)cc1 (configuration not stated),-7.5% (inactive),714
CC(C)OC(=O)CSc1nnnn1-c1ccc2c(c1)OCCO2,-9.9% (inactive),294
CCOC(=O)Cc1nn2c(=O)cc(C)nc2s1,-22.9% (inactive),728
O=C(CSc1ncnc2sc3c(c12)CCCCC3)NCc1ccco1,-5.1% (inactive),354
CCCn1c(SCC(=O)Nc2cc(C)on2)nc2c1c(=O)n(C)c(=O)n2C,6.8% (inactive),400
O=C(CSc1ncnc2ccccc12)N1CCN(c2ccccc2)CC1,-10.9% (inactive),567
Nc1ncnc2nc(SCCN3CCCCC3)[nH]c12,-0.7% (inactive),189
CCN(CC)S(=O)(=O)N1CCC(C(=O)NCC2COc3ccccc3O2)CC1 (configuration not stated),17% (inactive),616
Cc1cc(NC(=O)Cn2cnc3c2c(=O)n(C)c(=O)n3C)n(-c2ccccc2)n1,-38.9% (inactive),580
O=C(CSc1nnc(Cn2cnc3ccccc32)o1)c1ccccc1,3% (inactive),672
O=C(c1nc2n(n1)C(c1ccc(Cl)cc1)C=C(c1ccccc1)N2)N1CCOCC1 (configuration not stated),-3.9% (inactive),811
N#Cc1cc2sc3nnc(-c4ccncc4)n3c2cc1C#N,10.9% (inactive),728
COC(=O)C(C)Oc1ccc2c3c(c(=O)oc2c1)CCCCC3 (configuration not stated),-7.8% (inactive),648
COc1cccc(-c2cc(C(=O)Nc3cc(C)n(Cc4ccc(Cl)cc4)n3)no2)c1,-5.7% (inactive),498
CCn1ncc(C2=NOC(C(=O)NCc3ccc(Cl)cc3)C2)c1C (configuration not stated),13.4% (inactive),576
CCOC(=O)N1CCN(C(=O)CN(C)S(=O)(=O)c2ccc(OC)c(OC)c2)CC1,5.8% (inactive),464

# Assay: inhibitors of mutant huntingtin aggregation, primary screen, imaging, exon1htt(103Q)mCFP cells, high-content imaging (AID 483);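 further: compound exposure lasted 3 days before fixation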;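 on nuclei count: percent of the per-plate median nuclei count of sample wells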
# Conditions: exon1htt(103Q)mCFP cell line, aggregate imaging, at 2 µM; inhibition of aggregation: stronger effect = higher value; nuclei count: measured here: cell count, toxicity
SMILES,nuclei count,inhibition of aggregation
Cc1ccc(S(=O)(=O)N2CCOCC2)cc1C(=O)Nc1ccc(-c2cn3ccsc3n2)cc1,113%,-3% (inactive)
Cc1ccc(S(=O)(=O)NCCc2ccncc2)cc1,92.8%,6.8% (inactive)
O=C(NCc1ccco1)C1Cc2ccccc2CN1S(=O)(=O)c1ccccc1F (configuration not stated),95.5%,26.2% (inactive)
Cc1ccccc1NC(=O)c1c(F)c(F)c(F)c(F)c1F,98.6%,-11.8% (inactive)
CC(C(=O)N1CC2(C)CC1CC(C)(C)C2)N1C(=O)c2ccccc2C1=O (configuration not stated),99.8%,14.3% (inactive)
O=c1c2c3nc4ccccc4nc3n(CC3CCCO3)c2ncn1CCc1ccccc1 (configuration not stated),116%,-0.4% (inactive)
COC(=O)C1=C(C)NC(=O)C1(NC(=O)c1cccnc1)C(F)(F)F (configuration not stated),87.8%,-6.9% (inactive)
CCCn1c2ccccc2c2nnc(SCC(=O)OCC)nc21,124%,-3% (inactive)
O=C(Nc1ccc(Cl)cc1C(=O)Nc1ccncc1)c1ccco1,81.3%,-7.4% (inactive)
COCCOC(=O)C1=C(C)N=c2s/c(=C\c3cccs3)c(=O)n2C1c1cccs1 (configuration not stated),98.1%,-47% (inactive)
Cc1cc2ncc(C(=O)Nc3ccccc3)c(C)n2n1,101%,-9.1% (inactive)
Cn1c(SC/C=C/c2ccccc2)nnc1-c1cnccn1,114%,-4.5% (inactive)
CCn1c(=O)n(CC(=O)Nc2cc(OC)ccc2OC)c(=O)c2ccccc21,63.6%,17.9% (inactive)
CCOC(=O)COc1ccc(S(=O)(=O)N2CCc3ccccc3C2)cc1,58.4%,-59% (inactive)
COc1cc(-c2c(C#N)c(N)nc3c2CCCC3)cc(OC)c1OC,101%,0.1% (inactive)
O=C(OCc1cccs1)c1ccccc1NS(=O)(=O)c1ccc2c(c1)OCCO2,84.5%,10.3% (inactive)
O=C1NCCCc2c1no[n+]2[O-],54.8%,19.4% (inactive)
CCOC(=O)c1cc2oc(C)cc2n1CC(=O)OC1CCCCC1,110%,-10.9% (inactive)
Cc1cccc(-n2ncc(C#N)c2N)c1,97%,11.6% (inactive)
CC(=O)c1cc(-c2ccccc2)n(CC(=O)N2CCC(N3CCCCC3)CC2)c1C,96.8%,-0.7% (inactive)

SMILES,nuclei count,inhibition of aggregation
CN(C)S(=O)(=O)c1ccc(S(=O)(=O)Nc2ccc3c(c2)oc2ccccc23)cc1,107%,-3.8% (inactive)
CCCCOC(=O)CSc1nc2c(cc1C#N)C(=O)CC(C)(C)C2,98.4%,-21.3% (inactive)
Cc1ccc(S(=O)(=O)Cc2ccc(C(=O)NCCCN3CCN(C)CC3)o2)cc1,101%,-11.8% (inactive)
Cc1onc(-c2c(Cl)cccc2Cl)c1C(=O)NCCCN1CCOCC1,100%,13.7% (inactive)
O=C(O)C1C2C=CC(O2)C1C(=O)NCc1ccc(Cl)cc1 (configuration not stated),95.5%,22.6% (inactive)
CC(C)OC(=O)CSc1nnnn1-c1ccc2c(c1)OCCO2,111%,-2.7% (inactive)
CCOC(=O)Cc1nn2c(=O)cc(C)nc2s1,118%,6.2% (inactive)
O=C(CSc1ncnc2sc3c(c12)CCCCC3)NCc1ccco1,93.9%,-11.3% (inactive)
CCCn1c(SCC(=O)Nc2cc(C)on2)nc2c1c(=O)n(C)c(=O)n2C,95.2%,3.2% (inactive)
O=C(CSc1ncnc2ccccc12)N1CCN(c2ccccc2)CC1,99.4%,10.5% (inactive)
Nc1ncnc2nc(SCCN3CCCCC3)[nH]c12,90.8%,5% (inactive)
CCN(CC)S(=O)(=O)N1CCC(C(=O)NCC2COc3ccccc3O2)CC1 (configuration not stated),88.5%,-12.4% (inactive)
Cc1cc(NC(=O)Cn2cnc3c2c(=O)n(C)c(=O)n3C)n(-c2ccccc2)n1,99.2%,1.1% (inactive)
O=C(CSc1nnc(Cn2cnc3ccccc32)o1)c1ccccc1,92.9%,-1.5% (inactive)
O=C(c1nc2n(n1)C(c1ccc(Cl)cc1)C=C(c1ccccc1)N2)N1CCOCC1 (configuration not stated),126%,10.6% (inactive)
N#Cc1cc2sc3nnc(-c4ccncc4)n3c2cc1C#N,49.6%,-17.6% (inactive)
COC(=O)C(C)Oc1ccc2c3c(c(=O)oc2c1)CCCCC3 (configuration not stated),106%,-24.4% (inactive)
COc1cccc(-c2cc(C(=O)Nc3cc(C)n(Cc4ccc(Cl)cc4)n3)no2)c1,100%,10.2% (inactive)
CCn1ncc(C2=NOC(C(=O)NCc3ccc(Cl)cc3)C2)c1C (configuration not stated),36.3%,-30.2% (inactive)
CCOC(=O)N1CCN(C(=O)CN(C)S(=O)(=O)c2ccc(OC)c(OC)c2)CC1,118%,-12.7% (inactive)
